Measured values from PubChem BioAssay AID651599 (National Center for Advancing Translational Sciences (NCATS), 2012).
Records with an inconclusive call do not appear. Calls follow the shape of the dose curve; as a rule, active = well fitted inhibition curve with a large enough effect; inconclusive = small, poorly fitted or top-dose-only effect; inactive = no such curve, though single readings can be large or run the other way.

Target: Tumor susceptibility gene 101 protein (Homo sapiens) (UniProt Q99816)
Sequence (Q99816 whole entry, looked up): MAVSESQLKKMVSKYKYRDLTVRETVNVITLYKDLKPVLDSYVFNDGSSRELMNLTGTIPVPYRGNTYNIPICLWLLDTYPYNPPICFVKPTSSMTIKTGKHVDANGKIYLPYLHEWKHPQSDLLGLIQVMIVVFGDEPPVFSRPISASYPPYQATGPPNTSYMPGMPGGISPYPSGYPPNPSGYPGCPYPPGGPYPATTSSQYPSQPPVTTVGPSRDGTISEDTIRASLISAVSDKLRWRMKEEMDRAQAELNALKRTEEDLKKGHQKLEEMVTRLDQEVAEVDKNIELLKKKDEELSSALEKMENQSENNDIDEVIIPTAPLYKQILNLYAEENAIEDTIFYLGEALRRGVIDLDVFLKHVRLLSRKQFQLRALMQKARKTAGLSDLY
Assay: qHTS Assay for Iinhibitors of HIV-1 Budding by Blocking the Interaction of PTAP/TSG101: Hit Validation in TR assay
Conditions: Tsg101 binding domain + Texas Red-labeled PTAP peptide, fluorescence polarization, 20 min; series mostly up to 57.5 µM; activity change, negative = inhibition: at the top concentration
Outline: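 Texas Red-PTAP peptide (50 nM) binding to Tsg101 binding domain (10 uM), both final, in pH 7.5 HEPES buffer, read as polarization after 20 min at room temperature; compounds pinned before peptide addition.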
% is scaled to controls: 0 for no effect and ±100 for the full control effect.

Activity change, negative = inhibition, inactive:
O=c1[nH]nc(-c2ccc(F)cc2)cc1Cc1ccc(F)cc1 22%, O=C1Nc2ccc(Cl)cc2C12Nc1ccccc1-c1nnc(SCc3ccccc3F)nc1O2 (stereo not drawn) -20.4%, Cc1ccc[n+](-c2nc([O-])sc2C=O)c1 -9.3%, Cc1cc2nc3c(=O)n(C4CCCCC4)c(=O)[nH]c3nc2cc1N 15%, O=C1c2ccccc2C(=O)c2c1ccc(O)c2O -3.33%, COC(=O)C[C@H]1c2cc(F)ccc2S(=O)(=O)N1c1ccccc1 -24.1%, Cc1ccc(N=Cc2c(O)ccc3ccccc23)cc1F 18.9%, CCN(CC)c1ccc2cc(C(=O)NNC(=O)c3ccc(S(=O)(=O)N4CCCCC4)cc3)c(=O)oc2c1 9.6%, O=C(CCN1C(=O)/C(=C/c2ccco2)SC1=S)Nc1ccc(O)cc1C(=O)O -21.6%, Cc1ccc(C)c2nc3sc(C(=O)N4CCCc5ccccc54)c(N)c3cc12 27.2%, Cc1cc(Br)ccc1NC(=O)c1sc2nc3n(c(=O)c2c1C)CCCC3 0.794%, COc1ccc2nc(N3CCCC3)c(C#N)cc2c1 8.29%, CC[C@@]1(C(=O)OC)N[C@H](CN(C)C(=O)c2ccc(C)cc2)[C@@H]2C(=O)N(Cc3ccccc3)C(=O)[C@@H]21 -6.86%, COC(=O)C[n+]1cccc2ccccc21 11.3%, COc1cccc(C2C3CN(C)CC=C3C(C#N)=C(N)C2(C#N)C#N)c1OC (stereo not drawn) -12.7%, CN(C)c1ccc(/C=C(\C#N)C(=O)Nc2nc3c(s2)CCN(Cc2ccccc2)C3)cc1 28.5%, c1ccc2[nH]c3cc4ncnc4cc3nc2c1 18.6%, Cc1ccc(C2C=C(c3ccccc3)Nc3nc(NS(C)(=O)=O)nn32)cc1 (stereo not drawn) -8.43%
